Screen size: about 69,000 compounds; about 420 (0.61%) showed an effect of 50% or more. This excerpt belongs to a sample that is enriched for strong results.
molecular target: T1, Histidine--tRNA ligase (Leishmania infantum) (UniProt A4I591); experiment: Leishmania infantum Histidine tRNA synthetase (LdHisRS); assay type: functional; set-up: scale not given: in the data most compounds retested in dose-response had high values; details: 30 µM
T1 sequence (whole entry): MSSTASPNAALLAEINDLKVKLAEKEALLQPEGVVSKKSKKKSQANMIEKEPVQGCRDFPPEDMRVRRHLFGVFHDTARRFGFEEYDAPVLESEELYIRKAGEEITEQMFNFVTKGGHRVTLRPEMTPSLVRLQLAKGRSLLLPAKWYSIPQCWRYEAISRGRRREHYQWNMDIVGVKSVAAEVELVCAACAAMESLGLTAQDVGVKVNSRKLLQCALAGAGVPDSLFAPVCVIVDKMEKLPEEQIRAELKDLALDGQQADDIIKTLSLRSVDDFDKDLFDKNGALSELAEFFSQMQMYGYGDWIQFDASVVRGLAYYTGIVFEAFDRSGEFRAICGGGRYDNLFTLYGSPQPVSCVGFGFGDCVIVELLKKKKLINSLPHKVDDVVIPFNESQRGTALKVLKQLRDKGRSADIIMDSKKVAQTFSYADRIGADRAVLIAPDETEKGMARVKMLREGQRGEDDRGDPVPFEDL

| SMILES | Percent Effect |
| --- | --- |
| Cc1ccc(N2CCC3(CC2)COCCN(c2nccs2)C3)nn1 | 58.5% |
| CC(=O)N1CCC2(CC1)CC[C@@]1(C(=O)N(C)C)CN(S(C)(=O)=O)C[C@@H]21 | 13.2% |
| Cc1ccc(N2CC[C@H]3C[C@H](C(=O)NCc4ccco4)O[C@H]3C2)nn1 | 18.1% |
| CCC(=O)Nc1ccc2c(c1)C1(CCOCC1)CN2CCF | 22.5% |
| COc1ccc(-c2nc(CCNc3nnc(C)c(C)c3C#N)co2)cc1 | 57.1% |
| CN1C(=O)[C@H]2CC[C@@H]1CN(c1ncnc3ccsc13)C2 | 19.8% |
| Cc1cccc(OCCNC(=O)CN2CCc3cncnc3C2)c1 | 20.2% |
| Cc1nnc([C@@]23CCO[C@@H]2CCN(Cc2nccs2)C3)o1 | 7.92% |
| O=C(NCCc1ccncc1)[C@@H]1CC[C@@H]2[C@@H](CCN2Cc2ccco2)O1 | 20% |
| c1cc(-c2ccc3c(c2)CCC32CCN(c3nncs3)CC2)co1 | 75.8% |
| COc1cccn(Cc2nnc(-c3cccnc3)o2)c1=O | 39.3% |
| CC(CCc1ccccc1F)C(=O)NS(=O)(=O)N(C)C(C)C (configuration not stated) | 19.5% |
| CCn1nc2c(cc1=O)CN(Cc1cc(C)on1)CC2 | 21.2% |
| CN1CCCCC1c1cncc(N2CCC(O)CC2)n1 (configuration not stated) | 14.5% |
| CCn1nc2c(cc1=O)CN(c1ncnc3ccsc13)CC2 | 58.6% |
| O=C(C1CCOCC1)N1C[C@H]2CCC[C@@]2(COc2ccccn2)C1 | 0% |
| COCCN1CCCn2cnc(CN(C)C(C)C)c2C1 | 30% |
| Cc1nnc2n1CCN(C(=O)c1ccc(Cn3cccc3)cc1)C2 | 51.7% |
| CCOc1ccc2nc(CN3CCC(CN)C3)ccc2c1 (configuration not stated) | 52.2% |
| CC(C)n1nc2c(cc1=O)CN(c1ncnc3ccccc13)CC2 | 18.9% |
| CN(C)C[C@H]1C[C@@H]2CN(C(=O)c3ccco3)C[C@@H]2O1 | 10.3% |
| COc1ncccc1CN1C[C@@H]2COC[C@]2(COc2ccccn2)C1 | 7.69% |
| O=C(c1cc(=O)n(-c2ccccc2)[nH]1)N1CCOCC(O)C1 (configuration not stated) | 6.2% |
| CC(=O)N1CC[C@@]2(O)CCCC[C@H]2[C@@H]1c1ccccc1 | -75.8% |

| SMILES | Percent Effect |
| --- | --- |
| Cc1nc(N2CCCC2)nc2c1CCN(C(=O)C1CCCCC1)CC2 | 23.1% |
| COCCN(Cc1ccoc1)C(=O)c1ccccn1 | 16.4% |
| CN1CC(NC(=O)CCOc2cccc(Cl)c2)CC1=O (configuration not stated) | 4.22% |
| Cn1cnc(S(=O)(=O)N2CCO[C@H]3[C@@H](OCC4CC4)CC[C@@H]32)c1 | -5.26% |
| CN(C)C[C@@H]1C[C@@H]2CN(C(=O)Cc3cccs3)CC[C@@H]2N1C | 6.42% |
| COC(=O)[C@@H](NC(=O)c1coc(COc2cccc(F)c2)n1)C(C)C | 6.58% |
| Cc1cc(CNc2ccc(C(F)(F)F)cc2)no1 | 17% |
| COC[C@]12COC[C@H]1CN(Cc1cc(OC)cc(OC)c1)C2 | 4.51% |
| COc1ccccc1-c1ccccc1CC1(C(=O)O)CCNCC1 | 2.84% |
| Cc1csc(CN(C)C(C)C(=O)N2CCc3ccccc3C2)n1 (configuration not stated) | 55.8% |
| CS(=O)(=O)CCOCCNc1ccc(Br)cn1 | 16.9% |
| CCn1nnc2c1C(COCC(=O)N(C)C)CN(Cc1ccco1)C2 (configuration not stated) | 50.9% |
| Cc1ccc(C(=O)N2C[C@@H]3[C@@H](C2)OCC(=O)N3Cc2cccnc2)o1 | 22.1% |
| O=C(c1cscn1)N1CC[C@@H]2[C@@H]1CCN2c1ccccn1 | 10.5% |
| O=c1c2cnc(N3CCCC3)nc2ccn1-c1cccc(F)c1 | 13.3% |
| COc1cccn(CC(=O)N(C)CCOc2cc(C)cc(C)c2)c1=O | 105% |
| Nc1cc(N2CCCC(COc3ccc(F)cc3)C2)ncn1 (configuration not stated) | 28.9% |
| O=C(NC[C@]12COC[C@H]1CN(Cc1nccs1)C2)c1ccccc1 | 17.5% |
| COc1ccc2c(c1)CC(NCc1cccc(CO)c1)CC2 (configuration not stated) | 15.4% |
| Cc1ccc(C)c(OC(C)C(=O)Nc2cccnc2)c1 (configuration not stated) | 0% |
| CNC(=O)[C@H]1C[C@@H]2CN(S(=O)(=O)c3ccccc3)C[C@@H]2N1C(C)=O | 14.2% |
| c1cc(-c2ccc3c(c2)C2(CC3)CCN(c3nncs3)CC2)ccn1 | 74.2% |
| Cc1nccn1-c1cccc(C2CCCN(C3CCCC3)C2)n1 (configuration not stated) | 65.2% |
| O=C(c1ccco1)N1C[C@@H]2[C@@H](C1)OCC(=O)N2Cc1cccnc1 | 20.4% |

| SMILES | Percent Effect |
| --- | --- |
| CC(=O)N1CCN(C(=O)CNc2ccc3ncsc3c2)CC1 | 58.8% |
| CCCOCC1CCN(C(=O)Cn2cccc(OC)c2=O)C1 (configuration not stated) | 97.4% |
| COc1ccc2c(c1)CC(NCc1cccc(NC(C)=O)c1)CC2 (configuration not stated) | 43.6% |
| CN1CCN(Cc2nnc(C3CCN(CC4CC4)CC3)n2C)CC1 | 21.1% |
| Cc1cccc(C)c1OCC(=O)Nc1cccn(C)c1=O | 21% |
| COC[C@@H]1CC[C@H]2[C@H](CCN2S(=O)(=O)c2cccc(F)c2)O1 | 2.65% |
| O=C(N1CCOCC1)[C@@]12CCO[C@@H]1CCN(C1CCCCC1)C2 | 20.5% |
| CC(C)c1ncc2c(n1)CN(Cc1nnc(Cc3ccccc3)o1)CC2 | 33% |
| NC[C@H]1CC[C@H](C(NC(=O)c2ccccn2)c2ccccn2)CC1 (some centres not stated) | 22.9% |
| c1cncc(CN2CC[C@@H]3O[C@H](COCCN4CCCC4)CC[C@@H]32)c1 | 16% |
| COCCN(C(=O)c1cnccn1)c1nc2c(s1)CCc1c-2cnn1C | 51% |
| O=C(c1ccco1)N1CCO[C@@H]2CN(c3ccccn3)CC[C@@H]2C1 | 17.5% |
| CCc1ccc(-c2c(C)c(-c3cnn(C)c3)nc(N)c2C#N)o1 | 19.7% |
| Cc1cc(C(=O)N2CC[C@@H]3CO[C@@H](CN4CCCC4)[C@@H]3C2)no1 | -2.63% |
| Cc1nc2ccccc2nc1CN(C)CC1CCCN1c1cccnn1 (configuration not stated) | 34.7% |
| CN(C)CCO[C@H]1CN(C(=O)c2ccc3c(c2)OCO3)[C@@H]2COC[C@H]12 | 13.7% |
| O=C([C@@H]1COC[C@H]2CN(C3CCOCC3)C[C@H]21)N1CCOCC1 | 30.6% |
| O=C(NCC1CC1)[C@@H]1CCO[C@@H]2CCN(CCc3ccccc3)C[C@H]21 | 13.7% |
| O=c1c2cnc(N3CCCCC3)nc2ccn1-c1ccccc1 | 7.77% |
| CCCn1nc2c(cc1=O)CN(Cc1nc(-c3ccco3)no1)CC2 | 5.5% |
| COc1ccccc1C1(CNCc2ccc([S+](C)[O-])cc2)CC1 (configuration not stated) | 12.1% |
| COc1ccc(C2CCCN2c2nnc(C)s2)c(OC)c1 (configuration not stated) | 6.25% |
| Cn1nc2c(cc1=O)CN(c1ncnc3sccc13)CC2 | 100% |
| CC(CCc1ccccc1)NC(=O)CN1CCOCC1 (configuration not stated) | 1.49% |
